Results on 40 compounds are retold here after the supplement of paper PMC8975748.

Counter-ions that a name gives are not always drawn.

This assay has as its system Saccharomyces cerevisiae BY4741 SeMeCo community. Briefly: z-score of subpopulation abundance vs DMSO median, subpopulation auxotrophic for HUM; higher = larger share of this subpopulation than in DMSO controls. The note with it: 10 µM; 24 h; SM minimal medium; subpopulation (auxotrophy): HUM. How it is done: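 Fluorescent four-plasmid SeMeCo (self-establishing metabolically cooperating S. cerevisiae BY4741 community; plasmids pH-mRuby2, pL-mWasabi, pU-eCFP, pM-TagRFP657) was grown 24 h in minimal SM medium with each Selleck FDA-approved drug at 10 µM in 384-well plates. Cells were fixed and imaged by high-content confocal microscopy. For each auxotrophic subpopulation (and the prototroph), a z-score gives the deviation from the DMSO vehicle-control population median.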
Turning to `O=C(N[C@H](CO)[C@H](O)c1ccc([N+](=O)[O-])cc1)C(Cl)Cl` [Chloramphenicol], the “z-score of subpopulation abundance” value came out at 0.42.

On to `COc1ccnc(C[S+]([O-])c2nc3cc(-n4cccc4)ccc3[nH]2)c1C` (stereo not given) [Ilaprazole], for which the “z-score of subpopulation abundance” value is -1.45.

Take `Nc1nc2ccc(OC(F)(F)F)cc2s1` [Riluzole]: the “z-score of subpopulation abundance” value is -0.82.

With `C[C@H]1c2cccc(O)c2C(O)=C2C(=O)[C@]3(O)C(O)=C(C(N)=O)C(=O)[C@@H](N(C)C)[C@@H]3[C@@H](O)[C@@H]21` [Doxycycline], the “z-score of subpopulation abundance” value was -1.21.

For the compound `Cc1onc(-c2c(Cl)cccc2Cl)c1C(=O)N[C@@H]1C(=O)N2[C@@H]1SC(C)(C)[C@@H]2C(=O)O` [Dicloxacillin Sodium], the “z-score of subpopulation abundance” value is -0.11.

As to `C[C@@H](O)[C@H]1C(=O)N2C(C(=O)O)=C(S[C@@H]3CN[C@H](CNS(N)(=O)=O)C3)[C@H](C)[C@H]12` [Doripenem Hydrate], the “z-score of subpopulation abundance” value was -0.79.

Regarding `C[C@H]1O[C@@H](O[C@H]2[C@@H](O)C[C@H](O[C@H]3[C@@H](O)C[C@H](O[C@H]4CC[C@@]5(C)[C@H](CC[C@@H]6[C@@H]5C[C@@H](O)[C@]5(C)[C@@H](C7=CC(=O)OC7)CC[C@]65O)C4)O[C@@H]3C)O[C@@H]2C)C[C@H](O)[C@@H]1O` [Digoxin], the “z-score of subpopulation abundance” value is -0.77.

Consider `CCCNC(C)C(=O)Nc1ccccc1C` (stereo not given) [Prilocaine], for which the “z-score of subpopulation abundance” value was -0.22.

As to `CONC(=O)Nc1ccc(-c2sc3c(c2CN(C)C)c(=O)n(-c2ccc(OC)nn2)c(=O)n3Cc2c(F)cccc2F)cc1` [Relugolix], the “z-score of subpopulation abundance” value was -0.45.

For the compound `COc1ccc(Cl)cc1C(=O)NCCc1ccc(S(=O)(=O)NC(=O)NC2CCCCC2)cc1` [Glyburide (Glibenclamide)], the “z-score of subpopulation abundance” value was -0.09.

Turning to `CC(=O)OCC(COC(C)=O)OC(C)=O` [Triacetin], the “z-score of subpopulation abundance” value was 0.7.

On to `COc1ccc2c3c1O[C@H]1C[C@@H](O)C=C[C@@]31CCN(C)C2` [Galanthamine], for which the “z-score of subpopulation abundance” value is 1.27.

Consider `CCN(CC)CCOCCOC(=O)C1(c2ccccc2)CCCC1` [Pentoxyverine Citrate], for which the “z-score of subpopulation abundance” value was -1.14.

Consider `CCC(=O)NS(=O)(=O)c1ccc(-c2c(-c3ccccc3)noc2C)cc1` [Parecoxib Sodium], for which the “z-score of subpopulation abundance” value is 1.38.

As for `O=C(O)c1cccnc1Nc1cccc(C(F)(F)F)c1` [Niflumic acid], the “z-score of subpopulation abundance” value was -0.49.

`CC[N+](C)(C)c1cccc(O)c1` [Edrophonium chloride]: the “z-score of subpopulation abundance” value stood at 0.76.

For the compound `CN1C2CCCC1CC(NC(=O)c1nn(C)c3ccccc13)C2` (stereo not given) [Granisetron HCl], the “z-score of subpopulation abundance” value came to 0.03.

For `CCS(=O)(=O)CCn1c([N+](=O)[O-])cnc1C` [Tinidazole], the “z-score of subpopulation abundance” value was -0.47.

As to `CN1C2CCCC1CC(NC(=O)c1nn(C)c3ccccc13)C2` (stereo not given) [Granisetron], the “z-score of subpopulation abundance” value turned out to be 0.05.

In the case of `COc1ccc2cc(CCC(C)=O)ccc2c1` [Nabumetone], the “z-score of subpopulation abundance” value is -0.22.

As to `CC(=O)NO` [Acetohydroxamic acid], the “z-score of subpopulation abundance” value is 0.08.

As for `C[C@H]1NCc2cc(-c3ccc4c(=O)c(C(=O)O)cn(C5CC5)c4c3OC(F)F)ccc21` [Garenoxacin], the “z-score of subpopulation abundance” value was determined as 0.84.

As for `O=C1C(CC[S+]([O-])c2ccccc2)C(=O)N(c2ccccc2)N1c1ccccc1` (racemic) [(+/-)-Sulfinpyrazone], the “z-score of subpopulation abundance” value is 0.22.

For the compound `NC(=O)[C@@H]1CC[C@@H]2CN1C(=O)N2OS(=O)(=O)O` [Avibactam sodium], the “z-score of subpopulation abundance” value is -0.02.

As for `O=C(Nc1cc(Cl)cc(Cl)c1O)c1c(O)c(Cl)cc(Cl)c1Cl` [Oxyclozanide], the “z-score of subpopulation abundance” value is -0.71.

As to `C#C[C@]1(O)CC[C@H]2[C@@H]3CCC4=CCCC[C@@H]4[C@H]3CC[C@@]21C` [Lynestrenol], the “z-score of subpopulation abundance” value was 0.15.

Turning to `COCCCC/C(=N\OCCN)c1ccc(C(F)(F)F)cc1` [Fluvoxamine maleate], the “z-score of subpopulation abundance” value was determined as 0.06.

In the case of `C=C[C@]1(C)C[C@@H](OC(=O)CSC(C)(C)CNC(=O)[C@H](N)C(C)C)[C@]2(C)[C@H](C)CC[C@]3(CCC(=O)[C@H]32)[C@@H](C)[C@@H]1O` [Valnemulin HCl], the “z-score of subpopulation abundance” value worked out at 0.58.

As for `CCCSc1ccc2[nH]c(NC(=O)OC)nc2c1` [Albendazole], the “z-score of subpopulation abundance” value is -0.14.

On to `O=C(O)CCC(=O)Nc1ccc(S(=O)(=O)Nc2nccs2)cc1` [Succinylsulfathiazole], for which the “z-score of subpopulation abundance” value was -0.33.

Take `Clc1ccc2c(N3CCN(CCCN4CCN(c5ccnc6cc(Cl)ccc56)CC4)CC3)ccnc2c1` [Piperaquine phosphate]: the “z-score of subpopulation abundance” value was -0.06.

Consider `CCOC(=O)c1ccc(N)cc1` [Benzocaine hydrochloride], for which the “z-score of subpopulation abundance” value is 0.44.

For `C[C@H](NCc1ccc(OCc2cccc(F)c2)cc1)C(N)=O` [Safinamide Mesylate], the “z-score of subpopulation abundance” value came to 0.75.

In the case of `O=C(Cn1ccnc1[N+](=O)[O-])NCc1ccccc1` [Benznidazole], the “z-score of subpopulation abundance” value was -0.52.

Consider `COCCCN1CCC(NC(=O)c2cc(Cl)c(N)c3c2OCC3)CC1` [Prucalopride], for which the “z-score of subpopulation abundance” value came out at 0.36.

Take `OCCOc1ccc(/C(=C(/CCCl)c2ccccc2)c2ccccc2)cc1` [Ospemifene]: the “z-score of subpopulation abundance” value is -0.62.

As to `c1cnc2cc3c(cc2n1)[C@@H]1CNC[C@H]3C1` [Varenicline Tartrate], the “z-score of subpopulation abundance” value was -0.72.

On to `CNCCCN1c2ccccc2CCc2ccccc21` [Desipramine Hydrochloride], for which the “z-score of subpopulation abundance” value came out at 0.16.

Take `CCN(CC)C(=O)C1(c2ccccc2)CC1CN` (stereo not given) [Milnacipran HCl]: the “z-score of subpopulation abundance” value was -0.13.

Turning to `CCCCCOc1ccc(-c2ccc(-c3ccc(C(=O)N[C@H]4C[C@@H](O)[C@@H](O)NC(=O)[C@@H]5[C@@H](O)[C@@H](C)CN5C(=O)[C@H]([C@@H](C)O)NC(=O)[C@H]([C@H](O)[C@@H](O)c5ccc(O)cc5)NC(=O)[C@@H]5C[C@@H](O)CN5C(=O)[C@H]([C@@H](C)O)NC4=O)cc3)cc2)cc1`, the “z-score of subpopulation abundance” value was 25.3.
